Screens (PubChem BioAssay)
DRD3 agonist = agonists of human D3 dopamine receptor; D3R DiscoveRx beta-arrestin cells, luminescence, 90 min; max activation, %; 410,000 tested, 0.58% active; in the data active = max activation above about 30%; also: 0% is about no effect
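Cells at 1500/well, incubated overnight, then treated with pinned compounds (dopamine as control) for 90 min at 37 degrees C. DiscoveRx reagent added for 30 - 60 minutes at room temperature; luminescence read.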
D1 antag = human D1 dopamine receptor antagonism. P21728. HEK293 TREx D1 cells, calcium flux, dopamine EC80; stronger effect = lower value. activity change, negative = inhibition, % at 10 µM. 360,000 tested, 3.2% active. AID 504652; in the data active = activity change below about -30%; also: % is scaled to controls: 0 for no effect and ±100 for the full control effect
Target sequence (P21728 whole entry, looked up): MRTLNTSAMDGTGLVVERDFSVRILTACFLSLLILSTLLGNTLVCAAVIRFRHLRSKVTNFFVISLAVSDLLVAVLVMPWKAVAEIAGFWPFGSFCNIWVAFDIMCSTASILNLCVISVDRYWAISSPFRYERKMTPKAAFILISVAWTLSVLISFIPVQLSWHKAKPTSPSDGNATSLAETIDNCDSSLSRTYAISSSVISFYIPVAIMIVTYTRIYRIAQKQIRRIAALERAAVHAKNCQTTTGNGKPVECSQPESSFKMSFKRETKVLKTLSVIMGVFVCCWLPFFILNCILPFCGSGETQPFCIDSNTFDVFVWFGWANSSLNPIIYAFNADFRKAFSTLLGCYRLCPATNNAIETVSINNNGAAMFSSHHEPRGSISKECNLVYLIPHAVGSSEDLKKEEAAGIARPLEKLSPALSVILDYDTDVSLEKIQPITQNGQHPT
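Kinetic fluorescence of a calcium dye serves as the read-out. D1-expressing Hek293 Trex cells, induced overnight at 30 C, are exposed to compound for 180 s before an EC80 dopamine addition, then read 180 s further.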
D1 ag = activates the human D1 dopamine receptor. 360,000 tested, 1% active. HEK293 T-REx D1 cells, calcium flux, agonist mode. activation, % at 2 µM. P21728. AID 504660; in the data active = activation above about 30%; also: 0% is about no effect
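Agonism was scored from calcium flux recorded over 180 s (1 read/s) after pintool compound addition, following a 10-cycle baseline. Cells were inducible force-coupled HEK293 TREx D1, plated overnight at 30 C and loaded with no-wash calcium dye.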
D1 potentiator = human D1 dopamine receptor positive modulation; HEK293 TREx D1 cells, calcium flux, dopamine EC20 potentiation; potentiation, % at 10 µM; AID 504651; 360,000 tested, 0.036% active; P21728; in the data active = potentiation above about 30%; also: 0% is about no effect
DRD3 antagonist = D3 dopamine receptor (human) antagonism. D3R cells, DiscoveRx beta-arrestin luminescence, antagonist mode; stronger effect = lower value. AID 652054. 360,000 tested, 2.5% active. max response, negative = inhibition, %; in the data active = max response below about -50%; also: % is scaled to controls: 0 for no effect and ±100 for the full control effect
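Cells expressing the human receptor were seeded at 1500 cells/well, incubated overnight at 37 degrees C in 5% CO2, then exposed to library compounds with dopamine controls for 90 minutes at 37 degrees C before luminescent detection.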
* marks the source's active call; other numbers are inactive results; ? = inconclusive; / = no result given; ! = a repeat was not active. Compounds with a hit are over-represented: about 6.1% of the library has one in this group of screens.

SMILES	DRD3 agonist	D1 antag	D1 ag	D1 potentiator	DRD3 antagonist
Cc1cccc(C)c1C(=NCCCN(C)C)c1ccccc1	-8	-1	8	1	-78*
CC1=C(c2ccc(C)c(C)c2)S(=O)(=O)N=C1N1CCC(C(=O)NC(C)Cc2ccco2)CC1 (centres undefined)	-3	-32*	0	-2	/
O=C(CSc1nccn1Cc1ccco1)Nc1cccc(F)c1	-8	0	31*!	1	-9
CCCC(=O)N1CCCC1(C)C(=O)Nc1ccc2c(c1)CCN2C(C)=O (centres undefined)	-4	/	/	/	0
COc1ccccc1OCCCCN1CCN(C(c2ccccc2)c2ccccc2)CC1	-34	9	9	-12	-84*
CCOc1cccc(/C=C/c2ccc3cccc(O)c3n2)c1O	1	-9	0	-1	-56*
CC(=O)Nc1ccc(S(=O)(=O)N2CCN(c3ccc([N+](=O)[O-])cc3)CC2)cc1	4	-35*	5	-5	-3
COc1ccccc1/C=C1\SC(N2CCC(C)CC2)=NC1=O	-24	-5	0	-3	-65*
Cc1cc(C)cc(NC(=O)CCCn2c3ccccc3c(=O)c3ccccc32)c1	7	10	28	2	/
O=C(COC(=O)c1ccccc1Cl)Nc1cccnc1Cl	-3	-9	1	-2	-6
COc1ccc2ccccc2c1CN1CCN(Cc2ccccc2)CC1	-30	-9	-1	-12	-71*
O=C(Nc1cccc(S(=O)(=O)N2CCCCCC2)c1)C1CCN(C(=O)c2ccc(Cl)cc2)CC1	-2	12	1	-3	2
O=C(N/N=C/c1cccc2nccnc12)c1ccccc1O	-3	-7	4	-8	-15
COc1ccc([N+](=O)[O-])cc1N(CC(O)CN1C(=O)NC(C)(C)C1=O)S(=O)(=O)c1ccc(C)cc1 (centres undefined)	0	/	/	/	-3
NC(=O)c1ccccc1NC(=O)CCc1ccccc1	11	-8	1	-6	-21
COc1ccc(N(CC(=O)NCc2ccc(C)cc2)S(=O)(=O)c2c(C)[nH]c(=O)[nH]c2=O)cc1	4	-35*!	-1	-7	8
Cc1c(Cl)cccc1NC(=O)CSc1sc2c(O)cc(=O)[nH]c2c1C#N	3	-7	0	0	3
COc1ccc(NS(=O)(=O)c2ccc(N3CCCC3)c(NC(=S)Nc3ccc(SC(F)F)cc3)c2)cc1	-18	-42*	13	-4	-23
CCN(CC)CC(O)Cn1c(C)c(-c2ccccc2)c2cc([N+](=O)[O-])ccc21 (centres undefined)	-7	2	34*	-8	?
Cc1cccc(NC(=O)CN2C(=O)CCn3nc(-c4cccn4C)cc32)c1C	-1	12	3	1	/
CCOc1ccccc1NC(=O)COc1cccc(-n2cnnn2)c1	-11	-12	1	-3	27
Cc1cccc(OCCn2cc(/C=N/NC(=O)c3ccncc3)c3ccccc32)c1	11	-15	-1	0	24
CCOC(=O)c1c(-c2ccccc2)csc1NC(=O)c1nc(SCC)ncc1Cl	-7	-11	5	-1	/
O=C(Cc1csc(Nc2nc(=S)[nH]c3ccccc23)n1)NCc1ccc(Cl)cc1	-14	-97*	3	-12	-21
Cn1c2cc(C=O)sc2c2cnn(Cc3ccccc3F)c(=O)c21	/	10	0	1	/
SMILES	DRD3 agonist	D1 antag	D1 ag	D1 potentiator	DRD3 antagonist
Cc1ccc(CN(Cc2ccco2)C(=O)COc2ccc(Cl)cc2)o1	7	-7	3	-2	/
CCC(=O)c1ccc(OCC(O)CN2CCCCC2)cc1 (centres undefined)	-15	-7	24	-2	?
Cc1cc(C)cc(NC(=O)CSc2nc(-c3cccc(Cl)c3)nc3c2Cc2c(CO)cnc(C)c2O3)c1	-7	11	1	2	/
CC(C)(C)c1cc2cccnc2n1Cc1cccc(Cl)c1	-7	-31*	27	-9	0
Cn1c(/C=N/c2nc3ccccc3[nH]2)nc2ccccc21	5	5	-1	-1	8
O=C(NN1C(=O)NC2(CCCCC2)C1=O)c1ccc(-c2ccc([N+](=O)[O-])cc2)o1	1	-3	3	-4	1
O=C(COC(=O)c1n[nH]c2ccccc12)NCCc1ccc(Cl)cc1	7	-30*	20	/	3
CC1(C)O[C@@H]2[C@H](O1)[C@@H](CO)O[C@H]2n1cnc2c(N)ncnc21	5	-1	0	-1	5
CCN(CC)c1ccc2cc(C#N)c(=O)oc2c1	6	-6	32*	-3	-1
COc1ccc(NS(=O)(=O)c2cc(NC(=O)c3ccco3)ccc2N2CCCC2)cc1	-6	-13	0	2	-56*
Cc1ccc(-c2noc(CCC(=O)NCCN3CCc4ccccc4C3)n2)cc1	-15	-3	6	4	-76*
O=C(c1ccc([N+](=O)[O-])cc1[N+](=O)[O-])N1CCCC1	1	4	0	-3	1
CC(C)OCc1cc(CN2CCN(c3ccccc3)CC2)c(O)c2ncccc12	-20	0	-2	-3	/
COc1ccc(C[C@H]2CN3C(=NC[C@@H]3C(C)C)N2CCNC(=O)c2ccc(C)c(Br)c2)cc1	-55	0	30*	-3	-64*
CCCN(C(=O)CSc1nnnn1-c1ccccc1OC)C1CCS(=O)(=O)C1 (centres undefined)	-5	-6	-1	-2	-12
Cc1ccc(Cc2nc3ccccc3nc2SCC(=O)NCCC(C)C)cc1	1	-2	2	1	/
COc1cccc(/C=C2\SC(=S)N(CCCC(=O)N3CCCCC3CCO)C2=O)c1 (centres undefined)	2	9	8	3	10
CC1(C)CC(=O)C2=C(C1)Nc1ccccc1NC2c1ccccc1F (centres undefined)	7	-4	-2	-2	6
O=C(c1ccccc1)C(CN1CCCCC1)c1ccccc1 (centres undefined)	-32	/	/	/	-77*
CCCCc1ccc(NC(=S)Nc2ccc(Nc3ccc(OC)cc3)cc2)cc1	-5	-3	1	-12	-80*
O=C(NCCCN1CCCCC1)C1CCN(S(=O)(=O)N2CCC3(CC2)OCCO3)CC1	-3	1	3	-1	-13
COCCNC(=O)CSc1nc(-c2cc(OC)c(OC)c(OC)c2)[nH]c1-c1ccc(Cl)cc1	-24	-6	1	-5	/
COCCNC(=O)C1CCCN(S(=O)(=O)c2ccc3c(ccn3C)c2)C1 (centres undefined)	9	6	1	0	/
O=C(Nc1nc(-c2cccs2)cs1)C1=COCCO1	-4	-82*	0	-5	?
C=CCn1c(=O)/c(=C/c2ccc(C)o2)s/c1=C(/C#N)C(=O)c1ccccc1	-1	-3	58*	-6	7
Cc1ccc(CNc2c(C=O)c(=O)[nH]c3ccccc23)cc1	0	-51*	6	-2	0
O=C(NCc1nnnn1-c1ccc(F)cc1)C1CC(=O)N(c2ccc(F)cc2)C1 (centres undefined)	-14	-30*	0	0	6
